The list is not random: actives were taken first. Their share in the collection is about 22%.
CYP2C19 inhib: blocks human cytochrome P450 2C19. P33261. CYP2C19 Supersomes, luciferin-H EGE luminescence, 30 min. inhibition, % at 5 µM. 96,000 compounds, 21% hits. AID 778;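 active = CYP2C19 inhibition above a set limit at 5 µM in the primary screen, cut at about 50% in these data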;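 also: plate controls were negative control wells for no effect and 2.5 mM tranylcypromine positive control for full effect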
CYP2C9 activ: increases human cytochrome P450 2C9 activity; P11712; 96,000 compounds, 1.4% hits; recombinant CYP2C9, luciferin-H conversion, luminescence; stronger effect = higher value; factor 1 = untreated enzyme, 0 = blocked; activation factor at 5 µM;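 active = activation factor of 2 or more for CYP2C9 at a 5 µM dose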;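 also: 0 = sulfaphenazole-blocked wells and 1 = vehicle-only wells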
Target sequence (P11712 whole entry, looked up): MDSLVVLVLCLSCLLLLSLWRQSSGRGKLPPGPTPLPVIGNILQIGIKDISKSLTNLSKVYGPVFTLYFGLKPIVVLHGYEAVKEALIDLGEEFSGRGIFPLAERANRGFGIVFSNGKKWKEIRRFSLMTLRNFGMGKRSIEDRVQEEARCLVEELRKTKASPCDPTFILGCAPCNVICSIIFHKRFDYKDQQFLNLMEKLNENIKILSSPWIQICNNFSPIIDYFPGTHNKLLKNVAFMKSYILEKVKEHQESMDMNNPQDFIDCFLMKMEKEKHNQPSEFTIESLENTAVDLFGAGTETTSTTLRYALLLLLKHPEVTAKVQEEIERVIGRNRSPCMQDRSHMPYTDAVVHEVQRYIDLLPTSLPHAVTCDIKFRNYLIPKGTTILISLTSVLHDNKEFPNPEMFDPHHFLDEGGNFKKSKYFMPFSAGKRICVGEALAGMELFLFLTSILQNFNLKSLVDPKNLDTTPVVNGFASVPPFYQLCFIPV
E-sel TNF inh: TNF alpha driven E-selectin expression inhibition | HUVEC TNFa-induced E-selectin immunofluorescence, high content | inhibition, % at 2 µM | 120,000 compounds, 0.71% hits | AID 1246;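 active = inhibition above the batch mean plus 3 SD, and confirmed as a hit on visual image review, cut at about 43% in these data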;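 also: 0% = TNF-stimulated DMSO wells and 100% = unstimulated control wells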
cytoskel mod: alters cytoskeleton assembly in HUVEC cells; HUVEC TNFa F-actin phalloidin imaging, high content; 91,000 compounds, 0.18% hits; inhibition, % at 2 µM;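 active = inhibition above the batch mean plus 3 SD and confirmed as a hit by visual image inspection, cut at about 30% in these data, passing the limit was not always enough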
CYP2C9 inhib: human CYP2C9 inhibition; P11712; CYP2C9 Supersomes, luciferin-H conversion, luminescence; inhibition, % at 5 µM; 96,000 compounds, 20% hits; AID 777;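 active = blocking of liver enzyme CYP2C9 beyond about 50% at 5 µM, limit read from the data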
CYP2C19 activ: increases human CYP2C19 enzyme activity; P33261; recombinant CYP2C19, luciferin-H EGE luminescence; stronger effect = higher value; 0 = fully inhibited enzyme, 1 = untreated enzyme; activation factor at 5 µM; 96,000 tested, under 10 active; AID 1025;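 active = activation factor of at least 2 at 5 µM in the primary screen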;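 also: 0 = wells with 2.5 mM tranylcypromine and 1 = vehicle-only wells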
Numbers without * were called inactive; . = no result shown.

SMILES	CYP2C19 inhib	CYP2C9 activ	E-sel TNF inh	cytoskel mod	CYP2C9 inhib	CYP2C19 activ
Cc1sc2c(c1C)CN(Cc1ccncc1)CN2C(=O)c1ccco1	77*	0.1	-5	11	91*	0.2
CCC(CC)NC(=O)c1ccc2c(c1)OCCO2	18	0.7	-4	12	29	0.8
CNC(=O)CSc1nnc(-c2cc3c(C)nn(-c4ccccc4)c3s2)n1C	.	.	1	-4	.	.
Cc1ccc2[nH]c3c(c2c1)CN(C(=O)CN1CCN(Cc2ccc4c(c2)OCO4)CC1)CC3	62*	0.4	-36	-23	62*	0.4
Cc1onc(-c2ccccc2)c1C(=O)N1CCN(CCc2ccccc2)CC1	13	0.9	-2	-19	14	0.9
CCSCc1nnc(SCC(=O)Nc2cccc(SC)c2)n1C	91*	0.7	3	1	32	0.1
Cc1ccc(C(=O)C(OC(=O)COc2ccccc2C)c2ccccc2)cc1 (configuration not stated)	49	0.6	-22	-1	39	0.5
CCOC(=O)c1cc(=O)n(Cc2ccccc2C)c2ccccc12	50	0.7	-5	33*	34	0.5
COc1cccc(-c2cc(C(=O)N3CCN(c4ncccn4)CC3)c3ccccc3n2)c1	73*	0	-51	.	96*	0.3
CC1=NNC(=O)C1C(c1ccccc1)C(C#N)C#N (configuration not stated)	25	0.8	.	-3	24	0.7
Cc1c(C(=O)Nc2ccc(F)cc2)oc2ccc(S(=O)(=O)N3CC(C)CC(C)C3)cc12 (configuration not stated)	-4	0.4	7	-4	58*	1
CCOc1ccccc1C(C(=O)NC1CCCC1)N(Cc1ccco1)C(=O)CNC(=O)c1ccco1 (configuration not stated)	.	.	-5	17	.	.
Cc1onc(-c2c(F)cccc2Cl)c1C(=O)NC1CCSC1=O (configuration not stated)	82*	0.4	8	.	65*	0.2
Cc1nn(-c2ccc(F)cc2)c(Cl)c1/C=C1\C(=O)Nc2ccccc21	.	.	-4	.	.	.
Cc1c(NC(=O)CSc2nnc(-c3ccncc3)o2)c(=O)n(-c2ccccc2)n1C	.	.	9	.	.	.
COc1ccc(NC(=O)CN2CCCN(S(=O)(=O)c3ccc(F)cc3)CC2)cc1	89*	0.5	25	8	53*	0.1
CC(C)Oc1cccc(C(=O)C2CCCN(Cc3cnc(N4CCCC4)s3)C2)c1 (configuration not stated)	.	.	-42	.	.	.
COc1ccccc1NC(=S)N(Cc1ccc(Cl)cc1)CC1CCC(C(=O)O)CC1 (configuration not stated)	.	.	9	.	.	.
CCN(CC)CC(C)(C)NS(=O)(=O)c1ccc(Cl)cc1	38	1	.	13	-2	0.6
COc1cc2c(O)c3c(c(-c4ccc5c(c4)OCO5)c2cc1OC)C(=O)OC3	19	0.3	.	-56	68*	0.8
O=c1c2ccccc2c(/C=N/n2cnnc2)c(O)n1-c1ccccc1	6	0.4	-15	-4	61*	0.9
CCOC(=O)c1sc(-c2ccc(OC)cc2)cc1N	65*	0.3	-32	-20	68*	0.3
Cc1cc([N+](=O)[O-])c2[nH]c(C(=O)N/N=C/c3ccccc3C(=O)O)c(-c3ccccc3)c2c1	25	0.8	.	8	24	0.7
Cc1ccc(Cn2ncc3c(N4CCN(Cc5ccc(Cl)cc5)CC4)ncnc32)cc1	9	0.7	.	3	34	0.9
O=C(CSc1nc2ccccc2o1)Nc1nc(-c2ccccc2)c(-c2ccccc2)s1	.	.	13	.	.	.
SMILES	CYP2C19 inhib	CYP2C9 activ	E-sel TNF inh	cytoskel mod	CYP2C9 inhib	CYP2C19 activ
Cc1cc(C)n(CCc2nc(-c3ccco3)cs2)n1	32	1	24	4	-1	0.7
CCOC(=O)C1CCCCN1Cc1ccccc1C(F)(F)F (configuration not stated)	95*	0.5	-12	.	52*	0
CCN1C(=O)CC(N2CCN(CC(=O)NC(C)C)CC2)C1=O (configuration not stated)	-8	0.9	10	9	9	1.1
CCCCN(C)CCNS(=O)(=O)c1ccc2c(c1)n(C)c(=O)c(=O)n2C	-10	1.1	8	4	-7	1.1
CN(C1CCCCC1)S(=O)(=O)c1ccc2c(c1)c(=O)c(C(=O)N1CCc3ccccc3C1)cn2C	6	0.9	-64	-17	15	0.9
COc1cc(/C=N/NC(=O)c2nc3ccccn3c2C)cc(OC)c1O	.	.	9	.	.	.
O=C(NC(c1ccccc1)c1c(O)ccc2ccccc12)c1ccccc1Cl (configuration not stated)	76*	0.1	27	-5	93*	0.2
FC(F)(F)c1cccc(N2CCN(c3nnnn3-c3ccccc3)CC2)c1	98*	0	-12	9	100*	0
Cc1ccc(C(=O)c2ccccc2C(=O)O)c(O)c1	-6	0.7	.	0	28	1.1
CCOC(=O)Cn1nnnc1C(CC)N(Cc1cc2ccc(C)cc2[nH]c1=O)C1CCCC1 (configuration not stated)	42	0.6	.	-19	36	0.6
COc1ccc(Cn2nnnc2CN(Cc2cc3cccc(C)c3[nH]c2=O)C2CCCC2)cc1	47	0.4	23	-69	61*	0.5
COc1ccc(NC(=O)c2oc3ccccc3c2C)c(OC)c1	-6	1.1	-2	6	-12	1.1
Cc1ccc(C(c2sc3ncnn3c2O)N2CC(C)CC(C)C2)cc1 (configuration not stated)	76*	0.7	.	-19	27	0.2
COc1ccc2nc3ccccc3nc2c1NC(=O)c1ccc(Br)cc1	.	.	-2	.	.	.
O=C(CCN1C(=O)C2C3C=CC(C3)C2C1=O)NCCc1ccccc1 (configuration not stated)	15	0.9	.	18	11	0.8
O=C(COc1ccccc1)Nc1ccc(OC(F)(F)C(F)F)c(NC(=O)COc2ccccc2)c1	17	0.5	.	12	54*	0.8
CS(=O)(=O)NCCSCc1ccc(Cl)cc1	19	0.9	.	0	11	0.8
Cc1ccc(S(=O)(=O)n2nc(C)cc2C)cc1	10	1.3	19	-11	-26	0.9
O=C(CSc1nc(O)c(Cc2ccccc2)c(=O)n1-c1ccccc1)N1CCOCC1	-10	1.2	-8	8	-23	1.1
Cc1ccc(CN(CC(=O)N/N=C/c2ccccc2[N+](=O)[O-])S(=O)(=O)c2ccc(C)cc2)cc1	97*	0.2	-56	-2	85*	0
O=C(NCCSCc1ccco1)Nc1cccc(Cl)c1	64*	0.7	-16	0	33	0.4
CCOc1cccc(NC(=O)Cc2cccs2)c1	86*	0.4	.	.	58*	0.1
COCCn1nnnc1CN1CCOCC1	-11	1.1	-3	-3	-7	1.1
CCOc1ccc(C2CC(c3cccc(C)c3)n3ncnc3N2)cc1 (configuration not stated)	85*	0.5	.	14	54*	0.2
CCOC(=O)c1ccc(NC(=O)CCSCCc2ccccn2)cc1	.	.	19	.	.	.
CCOC(=O)C1Cn2c(nc3c(c2=O)C2(CCCC2)Cc2ccccc2-3)S1 (configuration not stated)	62*	0.6	.	12	38	0.4
CCOc1cc(C2C(C#N)=C(N)OC(C)=C2C(C)=O)cc(Br)c1O (configuration not stated)	46	0.1	-22	-4	90*	0.5

Assay outcomes: PubChem, several laboratories
